20 molecules from PubChem BioAssay (NCI) can be followed below.

Where “and” joins values, the source holds several entries; their conditions need not be identical. Equal values may be shown once. About 79,000 compounds went through this panel and 15% of them were active in at least one assay; those are over-represented in the sample as a whole. Values without a mark were called inactive. Calls of active or inactive are those of the source. No stated cut-off is given here; in the data, active means growth inhibition above about 70%; inactive means the rest.

The nature of this test: NCI Yeast Anticancer Drug Screen. Data for the bub3 strain (AID 167). The note with it: S. cerevisiae bub3 mutant strain, hits give high values. On the procedure: Growth inhibition of yeast strains with defined genetic alterations is measured as a screen for potential anti-cancer activity. Selected strains with alterations in DNA damage repair or cell cycle control were exposed to compounds and growth inhibition was measured relative to vehicle treated controls. The strain used in this assay is bub3

Setting [1] is: at 5.0 µM (retest, dose inferred, filed as 0.5).
Where [2] appears, read: at 50.0 µM (retest, dose inferred, filed as 5.0).

Regarding `CC(C)c1cc([N+](=O)[O-])cc([N+](=O)[O-])c1O`, the growth inhibition reads like this: under setting [1], -4%; under setting [2], 85% (active); (at 50.0 µM) 55.5%.
`CC(C)[CH2][Sn](=[O])[c]1ccccc1`: the growth inhibition reads like this: under setting [1], 8%; under setting [2], 10%; (at 50.0 µM) 99.5% (active).
With `O=C([CH-]C(=O)c1ccccc1)c1ccccc1.O=C([CH-]C(=O)c1ccccc1)c1ccccc1.O=C([CH-]C(=O)c1ccccc1)c1ccccc1.[Cl-].[Zr+4]`, the growth inhibition runs as follows: under setting [1], 62%; under setting [2], 93% (active); (at 50.0 µM) 89.7% (active).
The matching figures for `C[C@@H]1C[C@@H]([C@H](O)CC2CC(=O)NC(=O)C2)C(=O)[C@@H](C)C1`: 98% (active), 99% (active) and 93.7% (active).
Consider `CC12CCC3C(CC=C4CC(SC(=N)N)CCC43C)C1CCC2=O` (configuration not stated), for which the growth inhibition runs as follows: under setting [1], 11%; under setting [2], 50%; (at 50.0 µM) 66.8%.
As to `NC[CH2][Sn]([c]1ccccc1)([CH]1CCCCC1)[CH]1CCCCC1`, the growth inhibition runs as follows: under setting [1], 98% (active); under setting [2], 98% (active); (at 50.0 µM) 98.5% (active).
As for `O=[N+]([O-])c1cc(-c2ccccc2)ccc1O`, the growth inhibition reads like this: under setting [1], 0%; under setting [2], -2%; (at 50.0 µM) 96.2% (active).
Take `[Cl][Pt][Cl].c1ccc([AsH](CC[AsH](c2ccccc2)c2ccccc2)c2ccccc2)cc1`: the growth inhibition under setting [1] was 99% (active), the growth inhibition under setting [2] is 99% (active) and the growth inhibition (at 50.0 µM) is 99.2% (active).
Take `COc1ccc2c(c1)CCC(N1CCCC(=O)C1)C2` (configuration not stated): the growth inhibition is, setting by setting: under setting [1], 4%; under setting [2], 31%; (at 50.0 µM) 89.1% (active).
Turning to `O=c1oc2cc(O)ccc2c(O)c1C(c1ccc(/C=C/c2ccccc2)cc1)c1c(O)c2ccc(O)cc2oc1=O`, the growth inhibition is, setting by setting: under setting [1], 15%; under setting [2], 42%; (at 50.0 µM) 86% (active).
For `[pH]1p2[pH]p3p1p3[pH]2.c1cc[c]([Ge]([c]2ccccc2)[c]2ccccc2)cc1.c1cc[c]([Ge]([c]2ccccc2)[c]2ccccc2)cc1.c1cc[c]([Ge]([c]2ccccc2)[c]2ccccc2)cc1`, the growth inhibition reads like this: under setting [1], 9%; under setting [2], 66%; (at 50.0 µM) -1%.
Turning to `CS(=O)(=O)OC1C2CC(C1OS(C)(=O)=O)C(c1ccccc1)C2C(=O)O` (configuration not stated), the growth inhibition (at 50.0 µM) is -1.85%.
Still for that read-out and setting: under `CCN1CN(c2ccccc2)C2(CCN(CC(CC3OCCO3)c3ccc(F)cc3)CC2)C1=O` (configuration not stated) stands 47%; under `Cc1ccc(-n2cnc3c(N(CCCl)CCCl)ncnc32)cc1`, 23.5%; under `CN(C)P1P(N(C)C)P(N(C)C)P1N(C)C` (configuration not stated), -7.5%.
Consider `COc1ccc2c(c1O)[C@@]13CCN(C)[C@@H](C2)[C@H]1CC(C)C(=O)C3` (some centres not stated), for which the growth inhibition (at 50.0 µM) was -0.6%.
Still for that read-out and setting: the result for `N=C(N)SCc1ccc(Cl)c(Cl)c1` (tested in a mixture with another compound) reads 3.5%.
For `[Cl][Co][Cl].[NH-]CC[NH-].[NH-]CC[NH-]`, the growth inhibition (at 50.0 µM) is 36.7% and 2.4%.
Turning to `N#CC(c1ccccc1)N1CCCN(C(C#N)c2ccccc2)C1c1ccc(N(CCCl)CCCl)cc1` (configuration not stated), where the note is “at 50.0 µM”, the growth inhibition is -0.9%.
Consider `Cc1c(OCC(=O)N/N=C/c2ccc(N(CCCl)CCCl)cc2)ccc2c(=O)c3ccccc3oc12`, for which the growth inhibition (at 50.0 µM) was 13.8%.
